# Activity calls are given as the source filed them. Unless noted, the rule behind the calls is not given here.
# Experiments:
# [1] = compound effects on lung adenocarcinoma cell viability – A549, calcein-AM fluorescence, 48 h, basal, profiling panel (AID 1162); conditions: higher = more signal; note: test concentration not given here
# [2] = compound effects on differentiated 3T3-L1 adipocyte viability – cell-based, 3T3-L1 adipocytes, calcein-AM fluorescence, 48 h, basal, profiling panel (AID 1163); conditions: 3T3-L1 adipocytes viability, higher = more signal; note: test concentration not given here
# [3] = compound effects on hepatocellular carcinoma cell viability – HepG2, calcein-AM fluorescence, 48 h, basal, profiling panel (AID 1164); conditions: higher = more signal; note: test concentration not given here
# [4] = compound effects on multiple myeloma cell viability – MM1S, calcein-AM fluorescence, 48 h, basal, profiling panel (AID 1165); conditions: higher = more signal; note: test concentration not given here
# [5] = calcein-AM signal in unstimulated myeloma cells – cell-based, calcein-AM fluorescence, 48 h, PK04 Diversity Set, profiling panel (AID 1166); conditions: RPMI8226 myeloma viability, higher = more signal;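 note: cells grown under basal conditions without added stimulus; test concentration not given here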
# [6] = JC-1 mitochondrial signal, unstimulated HepG2 cells – cell-based, JC-1 fluorescence, 24 h, 100 nL compound, profiling panel (AID 1167); conditions: HepG2 mitochondrial potential, higher = more signal; note: test concentration not given here
# [7] = JC-1 mitochondrial signal, unstimulated adipocytes – cell-based, JC-1 fluorescence, 3T3-L1 adipocytes, 24 h, 100 nL compound, profiling panel (AID 1168); conditions: JC-1 mitochondrial fluorescence, higher = more signal, called active from +8 up or from −8 down; note: test concentration not given here
# [8] = JC-1 mitochondrial signal, unstimulated myeloma cells – cell-based, JC-1 fluorescence, RPMI8226, 24 h, 100 nL compound, profiling panel (AID 1169); conditions: JC-1 mitochondrial potential fluorescence, higher = more signal; note: test concentration not given here
# [9] = JC-1 mitochondrial signal, unstimulated MM1S myeloma – cell-based, JC-1 fluorescence, 24 h, 100 nL compound, profiling panel (AID 1170); conditions: MM1S mitochondrial potential, higher = more signal; note: test concentration not given here
# [10] = resazurin metabolic signal in A549 cells – cell-based, resazurin fluorescence, 24 h, PK04 Diversity Set, profiling panel (AID 1171); conditions: A549 viability, higher = more signal, called active from +8 up or from −8 down; note: test concentration not given here
# [11] = resazurin metabolic signal in HepG2 cells – cell-based, resazurin fluorescence, 24 h, PK04 Diversity Set, profiling panel (AID 1172); conditions: HepG2 viability, higher = more signal; note: test concentration not given here
# [12] = budding yeast growth changes without added modifier – OD600, strain BY4716, 24 h, basal condition, primary screen (AID 1173); conditions: S. cerevisiae BY4716 growth, OD600, 24 h; higher = more signal, called active from +8 up or from −8 down
# [13] = viability profiling in MM1S myeloma cells – cell-based, resazurin fluorescence, basal, 24 h, PK04 Diversity Set, profiling panel (AID 1174); conditions: higher = more signal, called active from +8 up or from −8 down; note: test concentration not given here
# [14] = target: Dihydroorotate dehydrogenase (quinone), mitochondrial (Plasmodium falciparum (isolate 3D7)) (UniProt Q08210); experiment: inhibition of P. falciparum DHODH – biochemical, C-terminal His tag, absorbance 600 nm, primary screen (AID 1175); conditions: PfDHODH enzyme, DCIP absorbance 600 nm; higher = more signal, called active from +8 up or from −8 down;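 note: recombinant parasite enzyme with a five histidine tag at its C terminus; test concentration not given here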
# [15] = inhibition of PAO1 biofilm formation – strain PAO1, LB-PBS medium, absorbance 600 nm, primary screen (AID 1176); note: test concentration not given here; conditions: P. aeruginosa PAO1 growth/biofilm, A600, 12 h; higher = more signal
# [16] = growth modulation of vineyard yeast isolate – strain RM11-1a, OD600, basal, 24 h, primary screen (AID 1177);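 note: cultures grown under basal conditions with no added stressor; test concentration not given here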; conditions: S. cerevisiae RM11-1a growth, OD600, 24 h; higher = more signal, called active from +8 up or from −8 down
# [17] = growth of efflux-deficient E. coli DRC39 – strain DRC39, OD650, 24 h, E. coli filamentation inducers, primary screen (AID 1178);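 note: growth measured as culture turbidity by optical density at 650 nm; test concentration not given here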; conditions: E. coli DRC39 acrAB, higher = more signal, called active from +8 up or from −8 down
# [18] = growth of efflux-deficient E. coli DRC39 – strain DRC39, OD650, 48 h, E. coli filamentation inducers, primary screen (AID 1179);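 note: screen aims at cell division blockers that make cells filament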; conditions: E. coli DRC39 delta-acrAB growth, higher = more signal, called active from +8 up or from −8 down
# [19] = viability profiling in RPMI8226 myeloma cells – cell-based, resazurin fluorescence, basal, 24 h, PK04 Diversity Set, profiling panel (AID 1180); conditions: higher = more signal;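 note: RPMI8826 multiple myeloma cell line at 5000 cells per well; test concentration not given here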
# [20] = target: E3 ubiquitin-protein ligase XIAP (Homo sapiens) (UniProt P98170); experiment: small molecules binding XIAP protein – biophysical, small-molecule microarray, fluorescence 635 nm, primary screen (AID 1181); conditions: higher = more signal;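 note: score merges 667 nm emission and signal to noise over triplicate slides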
# E3 ubiquitin-protein ligase XIAP (Homo sapiens), sequence (P98170 whole entry, looked up): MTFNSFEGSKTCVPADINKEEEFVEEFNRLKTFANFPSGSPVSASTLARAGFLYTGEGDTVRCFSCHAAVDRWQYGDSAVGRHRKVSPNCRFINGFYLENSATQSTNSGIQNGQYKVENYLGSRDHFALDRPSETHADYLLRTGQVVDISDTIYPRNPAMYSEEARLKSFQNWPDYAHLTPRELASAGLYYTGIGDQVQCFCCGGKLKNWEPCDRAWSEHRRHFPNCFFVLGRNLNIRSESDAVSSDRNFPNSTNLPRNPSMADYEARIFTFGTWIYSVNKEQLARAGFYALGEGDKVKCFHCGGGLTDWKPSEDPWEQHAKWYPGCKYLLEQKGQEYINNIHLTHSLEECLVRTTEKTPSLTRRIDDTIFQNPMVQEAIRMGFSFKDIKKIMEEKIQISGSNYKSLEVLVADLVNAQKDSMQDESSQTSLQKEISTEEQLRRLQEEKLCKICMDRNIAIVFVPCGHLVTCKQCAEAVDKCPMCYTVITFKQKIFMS
# Dihydroorotate dehydrogenase (quinone), mitochondrial (Plasmodium falciparum (isolate 3D7)), sequence (Q08210 whole entry, looked up): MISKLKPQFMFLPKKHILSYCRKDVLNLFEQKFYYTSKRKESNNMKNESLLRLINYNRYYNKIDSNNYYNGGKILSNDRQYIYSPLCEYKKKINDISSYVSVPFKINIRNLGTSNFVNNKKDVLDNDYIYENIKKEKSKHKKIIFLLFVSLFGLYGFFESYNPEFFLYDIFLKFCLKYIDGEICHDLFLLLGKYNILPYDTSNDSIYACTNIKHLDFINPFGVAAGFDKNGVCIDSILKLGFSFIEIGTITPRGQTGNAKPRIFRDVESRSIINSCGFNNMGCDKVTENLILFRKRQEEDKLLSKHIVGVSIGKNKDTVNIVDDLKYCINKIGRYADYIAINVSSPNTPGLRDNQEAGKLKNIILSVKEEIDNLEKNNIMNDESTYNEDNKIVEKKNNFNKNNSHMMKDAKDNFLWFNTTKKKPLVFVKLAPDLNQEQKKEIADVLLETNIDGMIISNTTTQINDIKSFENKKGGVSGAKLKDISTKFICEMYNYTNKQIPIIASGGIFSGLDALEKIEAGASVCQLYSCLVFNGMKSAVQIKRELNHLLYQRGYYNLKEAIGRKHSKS
SMILES,z-score [1],z-score [2],z-score [3],z-score [4],z-score [5],z-score [6],z-score [7],z-score [8],z-score [9],z-score [10],z-score [11],z-score [12],z-score [13],composite z-score [14],z-score [15],z-score [16],z-score [17],z-score [18],z-score [19],composite z-score [20]
CCCC#C[Si](O[C@H](CC)c1cn(Cc2ccccc2)nn1)(C(C)C)C(C)C,-0.164,-0.782,0.709,-0.588,-0.439,0.0193,-0.497 (inactive),0.973,-1.16,-0.406 (inactive),-0.394,-14.2 (active),-1.05 (inactive),-0.205 (inactive),0.0763 (inactive),-0.0787 (inactive),-0.393 (inactive),-0.195 (inactive),-0.754,-0.173
COC(=O)[C@@]1(Cc2ccc(OC)cc2)[C@H]2c3cc(C(=O)N4CCCC4)n(CCn4cc([N+](=O)[O-])nc4C)c3C[C@H]2CN1C(=O)c1ccccc1,-1.13,0.936,0.0032,-0.0622,-2.16,2.13,-1.03 (inactive),0.564,-0.693,-0.612 (inactive),-0.916,0.477 (inactive),-1.72 (inactive),-0.329 (inactive),2.04 (inactive),-0.123 (inactive),-0.784 (inactive),-0.552 (inactive),-1.65,0.111
C=CCC(OC(C)=O)[C@@H]1[C@@H](N(Cc2ccc(-c3ccccc3)cc2)C(=O)c2cccc3ccccc23)c2cc(OCCCO)ccc2N1C(=O)Cc1ccc(OC)cc1 (stereo not given in full),-0.0276,0.725,-0.518,-0.536,-0.682,1.57,-1.63 (inactive),0.78,0.401,-0.399 (inactive),-0.533,0.186 (inactive),-0.572 (inactive),-0.0892 (inactive),-0.121 (inactive),-0.788 (inactive),-0.0251 (inactive),-0.288 (inactive),-0.505,-0.264
C=C(COC)C(=O)CC[C@@H](OC(=O)c1ccccc1-c1ccccc1C(=O)O)c1ccc(OCCO)cc1,-0.25,1.27,-0.354,-3.06,-0.414,-1.05,-0.144 (inactive),-0.163,0.0435,-0.205 (inactive),-0.425,-0.528 (inactive),-0.105 (inactive),-1.09 (inactive),0.449 (inactive),-0.426 (inactive),-0.699 (inactive),-0.708 (inactive),-0.492,0.165
CCOC(=O)C1=CC[C@@H](c2ccc(OC)cc2)N(S(=O)(=O)c2ccc(C)cc2)[C@H]1c1ccc(C)cc1,-0.35,-1.09,0.65,0.632,0.583,2.39,-0.717 (inactive),0.859,-0.897,0.302 (inactive),0.164,1.31 (inactive),-0.616 (inactive),-0.329 (inactive),-0.0601 (inactive),-0.187 (inactive),-0.346 (inactive),-0.148 (inactive),-0.652,0.126
COc1ccc(C#Cc2ccc3c(c2)[C@]2(C(=O)N3)[C@H](C(=O)O)[C@H]3C(=O)O[C@H](c4ccccc4)[C@H](c4ccccc4)N3[C@@H]2c2ccccc2OCCO)cc1,-1.23,1.19,-2.52,-3.32,-4.18,-3.99,2.1 (inactive),-0.823,-1.3,-0.435 (inactive),-0.638,0.0196 (inactive),-2.53 (inactive),-3.86 (inactive),3.23 (inactive),2.48 (inactive),0.761 (inactive),-0.183 (inactive),-5.64,0.013
[N-]=[N+]=NCc1ccccc1[C@@H]1OC(c2ccc(OCCCO)cc2)=N[C@]1(Cc1ccccc1N=[N+]=[N-])C(=O)O,0.143,1.47,-0.567,-1.82,-3.36,-1.44,-1.48 (inactive),-1.11,1.44,0.54 (inactive),0.495,-3.6 (inactive),0.589 (inactive),0.454 (inactive),1.42 (inactive),0.783 (inactive),2.32 (inactive),0.499 (inactive),-0.0845,0.104
CC(C)N1C(=O)C[C@@](C(=O)NCCN2CCOCC2)(c2ccc([N+](=O)[O-])cc2)[C@H]1c1ccc(CO)cc1,-0.827,-0.641,-0.235,-0.617,0.0859,0.0432,-0.279 (inactive),-0.95,-0.672,1.05 (inactive),1.68,-1.39 (inactive),0.795 (inactive),-0.1 (inactive),-0.838 (inactive),-0.291 (inactive),0.0506 (inactive),0.445 (inactive),1.23,-0.0747

# — PubChem BioAssay
